An excerpt weighted towards active compounds, which were near 12% of everything screened.
HP1b chromo inh = HP1-beta chromodomain-methylated histone interaction inhibition | AlphaScreen HP1-beta / biotin-H3K9me3 peptide binding | P83916 | 390,000 tested, 0.56% active | Potency, µM (titrated, usually from 114 µM), without a hit: at the top dose activity change, negative = inhibition, hits mostly inhibitors; note: nearly all actives have a fitted effect of over 70% in size
Target sequence (P83916 whole entry, looked up): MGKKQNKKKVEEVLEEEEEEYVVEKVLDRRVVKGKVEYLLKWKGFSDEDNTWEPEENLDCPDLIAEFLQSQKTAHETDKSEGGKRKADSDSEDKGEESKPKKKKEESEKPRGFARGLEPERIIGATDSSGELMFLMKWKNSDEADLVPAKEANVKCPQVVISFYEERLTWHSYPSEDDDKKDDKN
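AlphaScreen: HP1-beta (50 nM) preformed 30 min with biotin-H3(1-18)K9me3 peptide (50 nM) in PBS pH 7.4, 0.01% Tween-20. Compound added for 30 min at RT, then streptavidin donor/nickel chelate acceptor beads (10 ug/mL) for 30 min.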
Sfp PPTase inh = Sfp phosphopantetheinyl transferase inhibition; Potency, µM, for the others: largest response in the series, negative = inhibition, actives largely listed as inhibitors; 310,000 tested, 3.5% active; Q9F4F7; Biochemical Sfp PPTase activity, qHTS;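 note: the enzyme is Sfp with the accession as filed and its product quenches rhodamine fluorescence; 0% = enzyme reaction without inhibitor and -100% = no enzyme wells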
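Fluorescence-quenching assay: 15 nM Sfp-PPTase preincubated 15 min at room temperature with compound, then 5 uM rhodamine-CoA and 12.5 uM BHQ-2-labelled YbbR peptide added. Fluorescence (ex 525/em 598 nm) read at start and after 30 min; difference gives rate.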
L3MBTL1 inh = L3MBTL1 (human) inhibition; AlphaScreen L3MBTL1–H3K9me1 peptide binding; AID 485360; 230,000 tested, 0.66% active; Q9Y468; Potency, µM (top dose mostly 57.1 µM), inactives show at the highest dose activity, negative = inhibition, usual class: inhibitors; note: % is set by controls: 0 for no effect and ±100 for the full control effect; nearly all actives have a fitted effect of over 60% in size
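AlphaScreen assay: L3MBTL1 (50 nM final) was preincubated 30 min at room temperature with biotinylated H3(1-15)K9me1 peptide (75 nM final), then 30 min with library compounds; streptavidin donor and nickel chelate acceptor beads (10 ug/mL final) added, 30 min dark.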
JMJD2A Tudor inh = JMJD2A Tudor domain (human) inhibition. AlphaScreen JMJD2A-Tudor / H3K4me3 peptide binding. Potency, µM (series often up to 114 µM), for the others: at the top dose activity change, negative = inhibition, most hits filed as inhibitors. 390,000 tested, 4.4% active; note: % is set by controls: 0 for no effect and ±100 for the full control effect; nearly all actives have a fitted effect of over 50% in size
BAZ2B block = inhibitors of human BAZ2B bromodomain; AlphaScreen BAZ2B-H3K14Ac peptide displacement; Potency, µM (top dose mostly 114 µM), without a hit: at the highest dose activity change, negative = inhibition, most hits filed as inhibitors; 360,000 tested, 4.4% active; note: % is set by controls: 0 for no effect and ±100 for the full control effect; nearly all actives have a fitted effect of over 60% in size
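Complex of BAZ2B and biotin-H3K14Ac (50 nM apiece) forms over 30 min at RT, then faces library compounds up to 110 uM for another 30 min; AlphaScreen beads added, 20 min dark incubation, luminescence read.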
G9a block = blocks human histone lysine methyltransferase G9a; Q96KQ7; G9a H3K9 monomethylation, AlphaScreen, 2 h; Potency, µM (doses to about 102 µM), for inactives: at the top dose activity, negative = inhibition, actives largely listed as inhibitors; 350,000 tested, 8.8% active; note: % is set by controls: 0 for no effect and ±100 for the full control effect; nearly all actives have a fitted effect of over 75% in size
Target sequence (Q96KQ7 913-1193 limits assumed): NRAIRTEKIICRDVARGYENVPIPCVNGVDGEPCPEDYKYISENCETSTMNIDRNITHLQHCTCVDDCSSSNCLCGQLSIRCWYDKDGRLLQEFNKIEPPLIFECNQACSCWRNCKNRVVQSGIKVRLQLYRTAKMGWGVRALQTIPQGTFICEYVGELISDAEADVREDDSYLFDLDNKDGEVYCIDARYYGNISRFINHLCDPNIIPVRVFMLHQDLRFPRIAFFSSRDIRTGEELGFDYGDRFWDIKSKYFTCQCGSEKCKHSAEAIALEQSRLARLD
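G9a (20 nM) was preincubated 15 min with compound, then reacted 2 h at room temperature with 500 nM biotin-H3K9 peptide and 20 µM SAM. Monomethyl-H3K9 detected by AlphaScreen using anti-H3K9me1 antibody.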
Starred values were filed as active, the others as inactive; [ ] = another dose, or the depositor's remark. Calls come from the whole dose curve; as a rule, active = well fitted curve in the direction sought with a large enough effect; inconclusive = small, poorly fitted or top-dose-only effect, or another doubt; inactive = no such curve, though single readings can be large; an effect the other way counts as inactive or inconclusive. Potency is the fitted concentration of half-maximal effect.

`CC1=C(C(=O)Nc2cccnc2)C(c2ccc(F)cc2)n2nc(SCc3ccccc3F)nc2N1` (centres undefined) gave HP1b chromo inh 5.3%, JMJD2A Tudor inh -15.4%, BAZ2B block -13.2% and G9a block -4.9%[59 µM].
COc1cc(CN2CCN(c3cccc(Cl)c3)CC2)cc(OC)c1OC was read as HP1b chromo inh inconclusive, Sfp PPTase inh -27.7%, L3MBTL1 inh -17.5%, JMJD2A Tudor inh 3.55µM*, BAZ2B block 50.1µM* and G9a block 12.6µM*.
`CCOC(=O)C1=C(O)/C(=C\c2cc(C)n(-c3ccccc3F)c2C)N=C1C` gave HP1b chromo inh 20.4%, Sfp PPTase inh -22.0%, JMJD2A Tudor inh inconclusive, BAZ2B block inconclusive and G9a block inconclusive.
For O=c1c2oc3ccccc3c2n(Cc2ccc(Cl)cc2)c(=O)n1Cc1ccco1 the results were HP1b chromo inh -12.2%, JMJD2A Tudor inh -13.9%, BAZ2B block inconclusive and G9a block -24.6%[59 µM].
`CCOc1ccc(CC(=O)NCCc2csc(-c3ccc(Cl)cc3)n2)cc1` gave HP1b chromo inh 9.0%[57 µM], JMJD2A Tudor inh -10.5%, BAZ2B block -0.6% and G9a block 10.0%[59 µM].
`Cc1cc2c(s1)c1cnn(CC(=O)N3CCOCC3)c(=O)c1n2C` gave HP1b chromo inh 17.9%[57 µM] and JMJD2A Tudor inh -10.0%[57.1 µM].
Screening Cn1cc(S(=O)(=O)N2CCc3ccccc32)cc1C(=O)Nc1ccc(C(F)(F)F)cc1 returned HP1b chromo inh -16.9%, JMJD2A Tudor inh inconclusive, BAZ2B block -36.3% and G9a block inconclusive.
COc1cc(C(=O)Oc2ccc(Br)cc2C(=S)N2CCOCC2)cc(OC)c1OC was read as HP1b chromo inh inconclusive, Sfp PPTase inh 31.6µM*, JMJD2A Tudor inh -36.0%, BAZ2B block -30.3% and G9a block 10µM*.
Screening COc1ccc(OC)c(CNC(=O)c2cnc(N(C)C)nc2)c1 returned HP1b chromo inh 15.7%, JMJD2A Tudor inh -16.9%, BAZ2B block -1.6% and G9a block 0.0%[59 µM].
Screening COc1ccc(C(=O)c2c(C)c3ccccc3n2CC(O)CNC(C)C)cc1 (centres undefined) returned HP1b chromo inh 1.2%, Sfp PPTase inh 31.6µM*, L3MBTL1 inh 19.3%, JMJD2A Tudor inh -26.1%, BAZ2B block -8.5% and G9a block 44.7µM*.
CC(=O)Oc1ccc2c(c1)O/C(=C\c1ccncc1)C2=O was read as HP1b chromo inh 51.8%, Sfp PPTase inh 2.5%, L3MBTL1 inh 7.8%, JMJD2A Tudor inh -13.6% and BAZ2B block 2.7%.
`CCOC(=O)c1ccc(N2C(=O)c3n[nH]c(-c4ccco4)c3C2c2ccccc2OC)cc1` (centres undefined) gave HP1b chromo inh -18.5%, JMJD2A Tudor inh inconclusive and G9a block 12.6µM*.
Screening COc1cc(C(=S)N2CCOCC2)ccc1OC(=O)Cc1ccc(F)cc1 returned HP1b chromo inh 5.7%, Sfp PPTase inh 2.2%, L3MBTL1 inh 2.3%, JMJD2A Tudor inh -14.9%, BAZ2B block -7.8% and G9a block inconclusive.
`COc1cccc(Cn2c(CNC(=O)C(C)C)nc3cccnc32)c1` gave HP1b chromo inh 25.0%[57 µM], JMJD2A Tudor inh -3.9%, BAZ2B block -0.3% and G9a block 13.0%[59 µM].
Screening O=C(O)Cn1cc(/C=C2/SC(=O)N(CC(=O)N3CCCCCC3)C2=O)c2ccccc21 returned HP1b chromo inh -25.2%, Sfp PPTase inh 5.0%, JMJD2A Tudor inh -25.1%, BAZ2B block -33.4% and G9a block inconclusive.
`CC(C)c1ccccc1NC(=O)COC(=O)c1c2c(nc3ccccc13)CCN(Cc1ccccc1)C2` gave HP1b chromo inh 8.8%, Sfp PPTase inh -6.7%, L3MBTL1 inh -12.8%, JMJD2A Tudor inh -28.4%, BAZ2B block -10.2% and G9a block 5.1%[59 µM].
`Cc1cccc(NC(=O)CSc2nc(=O)n(CCN3CCOCC3)c3c2CCC3)c1` gave HP1b chromo inh 32.8%, JMJD2A Tudor inh 1.3%, BAZ2B block -1.7% and G9a block -1.6%[59 µM].
`CCOC(=O)c1ccc(NC(=O)c2nsc3ccccc23)cc1` gave HP1b chromo inh 85.7%, JMJD2A Tudor inh 64.1%, BAZ2B block 49.6% and G9a block 3.16µM*.
COc1cc2ncnc(N(C)Cc3csc(C)n3)c2cc1-c1ccc2c(c1)OCO2 was read as JMJD2A Tudor inh 8.91µM*.
Screening Cc1ccccc1C(=O)NNC(=S)NC(=O)c1cccnc1 returned HP1b chromo inh -2.5%, Sfp PPTase inh inconclusive, L3MBTL1 inh 15.7%, JMJD2A Tudor inh -27.3%, BAZ2B block -3.1% and G9a block 6.31µM*.
`CCOc1ccc(OCCOCCN2CCCC2)cc1` gave HP1b chromo inh -19.7%, Sfp PPTase inh inconclusive, L3MBTL1 inh 2.5%, JMJD2A Tudor inh 28.2µM*, BAZ2B block inconclusive and G9a block 8.91µM*.
COc1ccc(C)cc1NS(=O)(=O)c1ccc2[nH]c(=O)c(=O)[nH]c2c1 was read as HP1b chromo inh 19.4%, JMJD2A Tudor inh -20.1%, BAZ2B block -3.4% and G9a block 1.7%[59 µM].
Screening C[n+]1cccc2cccc([O-])c21 returned HP1b chromo inh 1.4%, Sfp PPTase inh -22.1%, L3MBTL1 inh 28.2µM*, JMJD2A Tudor inh inconclusive and BAZ2B block 56.2µM*.
Screening COc1ccc(OCCC(=O)NCCN2CCOCC2)cc1 returned HP1b chromo inh 24.4%, Sfp PPTase inh 12.6%, L3MBTL1 inh 4.5%, JMJD2A Tudor inh -17.9%, BAZ2B block -12.6% and G9a block 56.2µM*.
Cc1cccc(OCC(=O)Nc2ccc(Cl)c(-c3nc4ncccc4o3)c2)c1C was read as HP1b chromo inh 39.7%, JMJD2A Tudor inh 3.8%, BAZ2B block 5.1% and G9a block 4.9%[59 µM].
Screening Cn1nnc(C(O)CN2CCOCC2)n1 (centres undefined) returned HP1b chromo inh 36.1%, Sfp PPTase inh 0.4%, L3MBTL1 inh -14.7%, JMJD2A Tudor inh 2.9%, BAZ2B block -6.6% and G9a block 79.4µM*.
N#C/C(=C\c1ccc(O)cc1)C(=O)NCc1ccccc1 was read as HP1b chromo inh 16.3%, Sfp PPTase inh 5.7%, JMJD2A Tudor inh -18.5%, BAZ2B block -12.4% and G9a block 1.5%.
c1ccc(OCCOCCN2CCN(C(c3ccccc3)c3ccccc3)CC2)cc1 was read as HP1b chromo inh inconclusive, Sfp PPTase inh -34.4%, L3MBTL1 inh -16.7%, JMJD2A Tudor inh 0.891µM*, BAZ2B block 50.1µM* and G9a block 10µM*.

Screening data (PubChem BioAssay)
